In PubChem BioAssay (NCI):
About 83,000 compounds went through this panel and 20% of them were active in at least one assay; those are over-represented in the sample as a whole.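 Each cell line was grown in a 96-well plate and treated with one concentration of compound for 48 hours. Values below 10 were considered active.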 Calls of active or inactive are those of the source.

Tested on: LOX IMVI melanoma
Assay: NCI-60 one-dose screen, 48 h (100 = growth as untreated, 0 = no growth, -100 = all killed)
Conditions: 10 µM
Experimental: Growth inhibition of the LOX IMVI human tumor cell line is measured as a screen for anti-cancer activity. Cells are grown in 96 well plates and exposed to the test compound for 48 hours. Compounds are tested at a single concentration, which is 10^-5 M for most compounds. The reported endpoint is percent growth (GI% or GIPRCNT), where numbers from 0 - 100% represent growth inhibition, and numbers from -100% - 0 represent cell death. For example, a value of 40 represents 60% growth inhibition. A value of 0 means no net growth occurred over the course of the experiment. A value of -40 indicates 40% of cells at the beginning of the experiment died by the end of the experiment. A value of -100 means all cells are dead at the end of the experiment.
NCI-60 Human Tumor Cell Lines Screen was performed using the standard one-dose NCI protocol, which is described in more detail at https://dtp.cancer.gov/discovery_development/nci-60/default.htm.
Compounds with GIPRCNT values below 10 were considered active. Activity score was based on GIPRCNT using the following formula: […]
Score is 0 for GIPRCNT values of 100 or above, 50 for GIPRCNT values of 0, and 100 for GIPRCNT values of -100.

| SMILES | growth |
| --- | --- |
| O=c1[nH]c(=O)c2c(-c3cc4ccccc4oc3=O)ccnc2[nH]1 | 65.3% (inactive) |
| O=C(Cn1c(/C=C/c2cccc([N+](=O)[O-])c2)nc2ccccc2c1=O)Nc1ccccc1 | 33% (inactive) |
| Cc1ccc([C@H]2C(C(=O)c3ccc(Cl)cc3)C3(N[C@@H]2c2ccccc2)C(=O)Nc2ccc(Br)cc23)cc1 (stereo not given in full) | 35.9% (inactive) |
| O=C1CC(Sc2n[nH]c(-c3ccncc3)n2)C(=O)N1c1ccc(Br)cc1 (stereo not given) | 100% (inactive) |
| C=C1CC[C@@H]2[C@]3(C)COC(c4cn[nH]c4-c4ccc(Br)cc4)O[C@@H]3CC[C@@]2(C)[C@@H]1C/C=C1/C(=O)OCC1O (stereo not given in full) | -100% (active) |
| CC1[C@H]2[C@H](C[C@H]3[C@@H]4CC=C5c6sc(Nc7ccccc7F)nc6CC[C@]5(C)[C@H]4CC[C@@]32C)O[C@]12CC[C@@H](C)CO2 (stereo not given in full) | -90.4% (active) |
| CC(C)CSc1nc(NCCc2c[nH]c3ccccc23)c(C#N)c(-c2ccc(F)cc2)n1 | 12.4% (inactive) |
| Cn1cc(NC(=O)c2cc(NC(=O)c3ccc(/C=C/c4ccccc4)cc3)cn2C)cc1C(=O)NCCCN1CCOCC1 | -97.5% (active) |
| Clc1cccc(-c2ccc(OCCCN3CCN(c4ccncc4)CC3)cc2)c1 | -94.9% (active) |
| Cc1ccc(NC(=O)CN2CCN(c3ncnc4c3cnn4-c3ccccc3)CC2)cc1 | 23.3% (inactive) |
| CCOC(=O)C(N=Nc1ccc(S(=O)(=O)N=C(N)N)cc1)C(C)=O (stereo not given) | 109% (inactive) |
| CC1(C)CC[C@]2(C(=O)Nc3ccc(Br)cc3)CC[C@]3(C)C(=CCC4[C@@]5(C)C[C@@H](O)[C@H](O)[C@@](C)(CO)C5CC[C@]43C)C2C1 (stereo not given in full) | -86.7% (active) |
| CN(C)c1nc(NCCNS(=O)(=O)c2ccc(C(=O)/C=C/c3ccc(Cl)cc3)cc2)nc(Nc2ccc(F)cc2)n1 | -100% (active) |
| NS(=O)(=O)c1ccc(-n2cc(-c3cccc(NC(=O)c4ccc(Cl)c(C(F)(F)F)c4)c3)nn2)cc1 | -33.3% (active) |
| O=C(Nc1ccccc1)N1CCN(c2cc(-c3cn(-c4ccccc4)nc3-c3cccc(O)c3)ccn2)CC1 | 69.1% (inactive) |
| COc1c(F)ccc(C(=O)Nc2ccc3nc(NC(=O)C4CCCN(S(=O)(=O)c5cccc(Cl)c5)C4)sc3c2)c1F (stereo not given) | 79.6% (inactive) |
| COc1ccc(C(=O)Nc2n[nH]c(Nc3ccccc3)c2C#N)cc1 | 98.3% (inactive) |
| Cc1ccc(S(=O)(=O)c2nc(S(=O)(=O)c3ccc(C)cc3)c(N3CCN(C)CC3)s2)cc1 | 30.4% (inactive) |
| COc1cc(-c2nc3ccc(C)cc3[nH]2)ccc1OCc1nnc(-c2ccc(Br)cc2)o1 | 77.1% (inactive) |
| COc1c(F)ccc(C(=O)Nc2ccc3nc(NC(=O)C4CCCN(S(=O)(=O)c5ccc(Cl)cc5)C4)sc3c2)c1F (stereo not given) | 76% (inactive) |

| SMILES | growth |
| --- | --- |
| COc1cc2c(c(OC)c1OC)C(=O)CC(c1cccc(NC(=O)c3cc(NC(=O)[C@H](C)N)ccc3Cl)c1)O2 (stereo not given in full) | 15.7% (inactive) |
| COc1c(F)ccc(C(=O)Nc2ccc3nc(NC(=O)C4CCCN(S(=O)(=O)c5ccc(C(F)(F)F)cc5)C4)sc3c2)c1F (stereo not given) | 83.3% (inactive) |
| CCS(=O)(=O)N1CCCC(C(=O)Nc2nc3ccc(NC(=O)c4ccc(F)c(OC)c4F)cc3s2)C1 (stereo not given) | 67.6% (inactive) |
| COc1ccc(C(=O)/C=C/c2cccc(Cl)c2)cc1S(N)(=O)=O | -87.4% (active) |
| O=C(N1c2ccccc2Sc2ccccc21)n1ccc2cccnc21 | 44.8% (inactive) |
| Cn1cc(-c2cc(N)n3nc(-c4cn(C)c5ccc(Cl)cc45)cc3n2)c2ccccc21 | 110% (inactive) |
| CCCCSc1nc(Nc2ccc(C(C)=O)cc2)c(C#N)c(-c2ccc(OC)cc2)n1 | 39.7% (inactive) |
| C=C1CC[C@@H]2[C@]3(C)COC(c4cn[nH]c4-c4cccc(Br)c4)O[C@@H]3CC[C@@]2(C)[C@@H]1C/C=C1/C(=O)OCC1O (stereo not given in full) | -100% (active) |
| CC(=O)OC[C@@]1(C)C2CC[C@]3(C)C(CC=C4C5CC(C)(C)CC[C@]5(C(=O)Nc5ccc(C)cc5)CC[C@]43C)[C@@]2(C)C[C@@H](OC(C)=O)[C@@H]1OC(C)=O (stereo not given in full) | 12.5% (inactive) |
| CC1=C(C#N)C2=NNCC(c3ccccc3)=NN2C(c2ccccc2)=C1 | 109% (inactive) |
| NS(=O)(=O)c1ccc(-n2cc(-c3cccc(NC(=O)c4cc(Cl)cc(Cl)c4)c3)nn2)cc1 | 2.52% (active) |
| COc1ccc(/C=C/c2nc3ccccc3c(=O)n2CC(=O)Nc2ccc(OC)cc2)cc1 | 64.8% (inactive) |
| Cc1ccc(C(=O)CSc2nc3ccc(F)cc3c(=O)n2-c2ccc(Cl)cc2)cc1 | 60.7% (inactive) |
| C=C1CC[C@@H]2[C@]3(C)COC(c4ccccc4)O[C@@H]3CC[C@@]2(C)[C@@H]1C/C=C1/C(=O)OCC1OC(C)=O (stereo not given in full) | -100% (active) |
| O=c1cc(-c2ccccc2)oc2cc(OCCCC[P+](c3ccccc3)(c3ccccc3)c3ccccc3)cc(O)c12 | -90.1% (active) |
| Nc1nnc(-c2c[nH]c3ccc(Br)cc23)c(-c2c[nH]c3ncc(Br)cc23)n1 | 31.8% (inactive) |
| Cc1ccc(-n2c(-c3cc4ccccc4nc3Cl)noc2=O)cc1 | 85.1% (inactive) |
| O=C(Nc1ccc(C(F)(F)F)cc1)Nc1ccc2oc(=O)ccc2c1 | -83.8% (active) |
| CC12CC[C@@H]3[C@]4(C)COC(c5cn[nH]c5-c5cccc(Br)c5)O[C@@H]4CC[C@@]3(C)[C@@H]1CC(C1=CCOC1=O)O2 (stereo not given in full) | -8.01% (active) |
| COc1ccc2[nH]c(O)c(N=NC(=O)Cn3c(-c4ccccc4)nc4cc(C)ccc43)c2c1 | 38.3% (inactive) |
